Experimental data: PubChem BioAssay
Active and inactive are the calls of the source.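 The calls were made as follows, unless noted: active = efflux inhibition above 0.42, the validation set average plus 4 SD; inconclusive = no clear call, values can overlap the other calls; inactive = the rest.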

Legend:
[1] = inhibitors of CD8+ T cell-vesicle binding, pilot screen, LFA-1/ICAM-1 modulator project, MLPCN validation set, flow cytometry (AID 2523;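 active = response below a set limit, under 55% cells CD8-positive and vesicle-bound, and CD8 cells' 90th-percentile brightness under 279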;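 as to vesicle binding response: mean PE anti-B7-1 fluorescence of CD8+ cells relative to row control; 100% = QL9-loaded vesicles with DMSO vehicle in the same plate row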); conditions: 2C mouse CD8+ T cells, at 7 µM, stronger effect = lower value; double positive events: measured here: CD8+/vesicle+ event percentage
[2] = molecular target: Integrin beta-1 (Homo sapiens) + Integrin alpha-4 (Homo sapiens) (UniProt P13612+P05556); assay: inhibition of HUTS-21 binding to VLA-4, pilot screen, VLA-4 allosteric modulator project, U937 cells, HUTS-21 mAb, flow cytometry, validation set (AID 2674;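 active = inhibition above 50%, about 3 SD of the validation set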;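 also: antibody binding induced by the VLA-4 ligand LDV present at three times its Kd; 0% = LDV ligand with antibody and no compound and 100% = antibody without LDV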); conditions: HUTS-21 LIBS mAb binding, at 6.7 µM, stronger effect = higher value, binding induced by LDV ligand
[3] = superoxide lowering in aged yeast cells, pilot screen, validation compound set (AID 2706;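 active = superoxide response below 65% of plate, a cut near 3 SD across the whole screen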;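 also: yeast exposed to compound for one week at 30 degrees C before staining; 100% = mean of all compound wells on the same plate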); conditions: S. cerevisiae aging, superoxide DHE fluorescence; at 10 µM, stronger effect = lower value
[4] = molecular target: Beta-adrenergic receptor kinase 1 (Homo sapiens) (UniProt P25098); assay: GRK2 binders displacing RNA aptamer, biochemical, validation, human GRK2, bead flow cytometry (AID 488806;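 active = aptamer binding inhibition above 30%, about 3 SD of noise from non-fluorescent compounds; inactive = inhibition at or below 30%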); conditions: bead-bound GRK2, FAM-aptamer displacement, at 10 µM, stronger effect = higher value
[5] = molecular target: Beta-2 adrenergic receptor (Homo sapiens) (UniProt P07550); assay: beta2AR agonists driving receptor internalization, pilot screen, cell-based, FAP fluorogen, flow cytometry, validation set (AID 504459;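 active = percent response above 42, roughly 3 SD of non-fluorescent test compounds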;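 also: agonist-driven loss of surface beta2AR via internalization measured by FAP dye flow cytometry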); conditions: Am2.2-beta2AR cells, FAP surface receptor flow cytometry; at 10 µM; stronger effect = higher value
[6] = molecular target: AP-2 complex subunit beta (Homo sapiens) (UniProt P63010); assay: inhibitors of arrestin peptide binding to AP2, pilot screen, biochemical, validation set, GST-AP2 beads, flow cytometry (AID 504541;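 active = inhibition above 54%, about 3 SD of non-fluorescent compounds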;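 also: AP2 carries R879A mutation and is captured from E. coli lysate; bead-bound FITC arrestin peptide fluorescence measuring arrestin peptide binding to AP2; 0% = DMSO wells and 100% = excess unlabeled arrestin peptide control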); conditions: FITC arrestin peptide, at 10 µM, stronger effect = higher value, AP2 beta2 appendage fragment, R879A mutant
[7] = yeast V-ATPase proton transport modulators, S. cerevisiae, pHLuorin, HTS validation (AID 504600; in the data active = response above about 15%;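 also: plate controls were DMSO for no effect and reference compound for full effect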); conditions: S. cerevisiae pHLuorin cytosolic pH, at 10 µM, stronger effect = higher value
[8] = system: anti-desmoglein-3 scFv antibody binding to human DSG3; assay: inhibitors of anti-DSG3 scFv binding to DSG3, pilot screen, biochemical, validation compound set, bead-based, flow cytometry (AID 588368;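 active = binding below the plate cutoff, the plate median minus 3 SD, with a reading above zero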;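 also: signal is the median channel fluorescence of bead-bound GFP antibody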); conditions: Protein G beads, DSG3-Fc, scFv-GFP binding, at 10 µM, stronger effect = lower value
[9] = inhibitors of fungal efflux pumps CDR1, CDR2, MDR1, pilot screen, validation compound set, multiplex, phenotypic (AID 588506);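 also: Nile Red retained in cells so higher fluorescence means more efflux inhibition; 0 = negative control wells and 1 = enniatin B 25 µM full block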; conditions: S. cerevisiae pump-expressing triplex, Nile Red efflux flow cytometry; at 10 µM; stronger effect = higher value; the pumps come from Candida albicans
[10] = molecular target: ATP-binding cassette sub-family B member 6 (Homo sapiens) (UniProt Q9NP58); assay: ABCB6 transporter inhibitors, pilot screen, K562-ABCB6 cells, flow cytometry, validation set (AID 588550;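 active = inhibition above the screen-wide mean plus 3 SD, about 51%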;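 also: 0% = DMSO wells and 100% = benzethonium chloride 70 µM positive control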); conditions: K562-ABCB6 porphyrin accumulation, 1 h, at 10 µM, stronger effect = higher value
[11] = promoters of myeloid differentiation in arrested cells, primary screen, cell-based, GFP/MAC1 double positive, flow cytometry, validation set (AID 588685;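 active = differentiation response of at least 50%, scaled between solvent and reference control, from cells with both markers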;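 also: compound exposure lasts four days before antibody staining and flow analysis; 0% = DMSO wells and 100% = 5 µM fulvestrant positive control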); conditions: ER-HoxA9 marrow cells, stronger effect = higher value, normalized: vehicle 0, fulvestrant 100

Sequence of Beta-adrenergic receptor kinase 1 (Homo sapiens) (P25098 whole entry, looked up): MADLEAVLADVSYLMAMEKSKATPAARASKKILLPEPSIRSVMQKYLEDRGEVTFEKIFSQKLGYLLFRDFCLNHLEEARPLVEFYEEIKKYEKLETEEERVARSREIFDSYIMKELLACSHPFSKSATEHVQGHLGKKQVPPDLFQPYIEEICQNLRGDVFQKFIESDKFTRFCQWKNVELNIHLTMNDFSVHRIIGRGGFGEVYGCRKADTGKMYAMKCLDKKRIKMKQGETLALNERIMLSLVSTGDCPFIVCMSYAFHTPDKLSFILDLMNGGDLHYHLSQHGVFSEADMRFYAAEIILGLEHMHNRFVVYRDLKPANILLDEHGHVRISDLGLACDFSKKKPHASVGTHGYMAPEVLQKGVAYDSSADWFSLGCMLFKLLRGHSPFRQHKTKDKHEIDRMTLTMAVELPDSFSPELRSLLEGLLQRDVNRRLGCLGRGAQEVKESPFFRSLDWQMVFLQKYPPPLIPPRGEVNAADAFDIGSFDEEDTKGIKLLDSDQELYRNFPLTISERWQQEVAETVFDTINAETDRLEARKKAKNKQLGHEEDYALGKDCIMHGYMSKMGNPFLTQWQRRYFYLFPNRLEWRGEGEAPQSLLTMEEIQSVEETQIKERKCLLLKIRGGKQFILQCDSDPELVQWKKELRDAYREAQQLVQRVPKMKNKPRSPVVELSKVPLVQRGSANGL
Sequence of ATP-binding cassette sub-family B member 6 (Homo sapiens) (Q9NP58 whole entry, looked up): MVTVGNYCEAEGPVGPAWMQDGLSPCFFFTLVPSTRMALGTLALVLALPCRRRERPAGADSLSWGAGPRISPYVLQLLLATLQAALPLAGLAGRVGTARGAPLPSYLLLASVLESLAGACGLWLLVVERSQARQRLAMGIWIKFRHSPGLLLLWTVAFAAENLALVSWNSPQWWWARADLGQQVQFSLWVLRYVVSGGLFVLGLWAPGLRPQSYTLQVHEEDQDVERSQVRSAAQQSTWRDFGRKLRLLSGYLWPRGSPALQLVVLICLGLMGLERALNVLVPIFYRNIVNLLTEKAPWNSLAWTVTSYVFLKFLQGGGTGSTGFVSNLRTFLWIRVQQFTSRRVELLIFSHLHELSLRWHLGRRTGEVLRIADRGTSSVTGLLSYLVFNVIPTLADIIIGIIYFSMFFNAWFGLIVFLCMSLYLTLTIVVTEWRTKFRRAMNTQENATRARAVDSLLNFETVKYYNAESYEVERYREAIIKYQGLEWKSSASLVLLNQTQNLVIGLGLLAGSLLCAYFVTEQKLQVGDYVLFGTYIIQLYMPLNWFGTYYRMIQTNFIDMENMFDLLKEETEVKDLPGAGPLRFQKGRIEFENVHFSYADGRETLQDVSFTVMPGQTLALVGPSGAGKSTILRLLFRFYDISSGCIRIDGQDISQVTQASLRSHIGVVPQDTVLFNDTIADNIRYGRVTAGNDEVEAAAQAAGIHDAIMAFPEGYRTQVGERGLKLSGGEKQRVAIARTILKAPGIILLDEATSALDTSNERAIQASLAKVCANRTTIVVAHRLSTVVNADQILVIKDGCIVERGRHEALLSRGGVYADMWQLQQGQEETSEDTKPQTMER
Sequence of Beta-2 adrenergic receptor (Homo sapiens) (P07550 whole entry, looked up): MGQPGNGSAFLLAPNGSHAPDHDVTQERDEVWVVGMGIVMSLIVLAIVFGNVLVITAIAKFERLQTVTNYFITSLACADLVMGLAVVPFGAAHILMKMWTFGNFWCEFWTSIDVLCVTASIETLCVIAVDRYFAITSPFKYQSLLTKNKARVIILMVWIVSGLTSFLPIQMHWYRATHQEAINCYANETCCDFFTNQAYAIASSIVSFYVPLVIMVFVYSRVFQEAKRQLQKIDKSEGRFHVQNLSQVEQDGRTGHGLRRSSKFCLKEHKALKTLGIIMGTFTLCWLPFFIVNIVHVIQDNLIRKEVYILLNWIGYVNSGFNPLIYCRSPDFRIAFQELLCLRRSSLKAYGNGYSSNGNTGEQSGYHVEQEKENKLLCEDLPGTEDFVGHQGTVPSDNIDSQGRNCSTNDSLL
Sequence of AP-2 complex subunit beta (Homo sapiens) (P63010 whole entry, looked up, the tested form may be a part, one chain of several): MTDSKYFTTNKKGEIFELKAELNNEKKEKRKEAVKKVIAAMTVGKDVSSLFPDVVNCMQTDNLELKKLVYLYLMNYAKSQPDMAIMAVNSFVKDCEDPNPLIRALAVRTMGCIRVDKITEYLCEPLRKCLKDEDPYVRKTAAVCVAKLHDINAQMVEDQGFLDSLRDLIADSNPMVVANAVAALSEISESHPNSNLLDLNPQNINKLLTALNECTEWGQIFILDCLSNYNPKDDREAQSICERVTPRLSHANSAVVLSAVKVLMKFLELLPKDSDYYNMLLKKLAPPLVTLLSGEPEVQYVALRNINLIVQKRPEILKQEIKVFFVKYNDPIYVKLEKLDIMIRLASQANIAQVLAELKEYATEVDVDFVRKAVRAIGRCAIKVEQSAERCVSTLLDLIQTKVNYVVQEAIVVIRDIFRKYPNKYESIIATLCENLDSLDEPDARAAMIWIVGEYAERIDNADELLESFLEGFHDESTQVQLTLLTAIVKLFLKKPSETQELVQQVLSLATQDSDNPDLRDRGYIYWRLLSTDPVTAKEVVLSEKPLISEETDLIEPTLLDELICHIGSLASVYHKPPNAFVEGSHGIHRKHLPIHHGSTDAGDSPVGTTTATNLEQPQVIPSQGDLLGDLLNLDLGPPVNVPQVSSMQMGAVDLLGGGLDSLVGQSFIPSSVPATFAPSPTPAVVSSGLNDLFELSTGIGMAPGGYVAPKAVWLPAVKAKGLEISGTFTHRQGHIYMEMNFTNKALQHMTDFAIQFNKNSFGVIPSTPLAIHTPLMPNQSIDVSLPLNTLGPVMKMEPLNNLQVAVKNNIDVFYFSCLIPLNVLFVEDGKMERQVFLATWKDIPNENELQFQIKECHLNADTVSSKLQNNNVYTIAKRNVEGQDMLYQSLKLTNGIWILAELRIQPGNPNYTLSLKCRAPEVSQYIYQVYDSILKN
Sequence of Integrin beta-1 (Homo sapiens) + Integrin alpha-4 (Homo sapiens) (P05556 whole entry, looked up): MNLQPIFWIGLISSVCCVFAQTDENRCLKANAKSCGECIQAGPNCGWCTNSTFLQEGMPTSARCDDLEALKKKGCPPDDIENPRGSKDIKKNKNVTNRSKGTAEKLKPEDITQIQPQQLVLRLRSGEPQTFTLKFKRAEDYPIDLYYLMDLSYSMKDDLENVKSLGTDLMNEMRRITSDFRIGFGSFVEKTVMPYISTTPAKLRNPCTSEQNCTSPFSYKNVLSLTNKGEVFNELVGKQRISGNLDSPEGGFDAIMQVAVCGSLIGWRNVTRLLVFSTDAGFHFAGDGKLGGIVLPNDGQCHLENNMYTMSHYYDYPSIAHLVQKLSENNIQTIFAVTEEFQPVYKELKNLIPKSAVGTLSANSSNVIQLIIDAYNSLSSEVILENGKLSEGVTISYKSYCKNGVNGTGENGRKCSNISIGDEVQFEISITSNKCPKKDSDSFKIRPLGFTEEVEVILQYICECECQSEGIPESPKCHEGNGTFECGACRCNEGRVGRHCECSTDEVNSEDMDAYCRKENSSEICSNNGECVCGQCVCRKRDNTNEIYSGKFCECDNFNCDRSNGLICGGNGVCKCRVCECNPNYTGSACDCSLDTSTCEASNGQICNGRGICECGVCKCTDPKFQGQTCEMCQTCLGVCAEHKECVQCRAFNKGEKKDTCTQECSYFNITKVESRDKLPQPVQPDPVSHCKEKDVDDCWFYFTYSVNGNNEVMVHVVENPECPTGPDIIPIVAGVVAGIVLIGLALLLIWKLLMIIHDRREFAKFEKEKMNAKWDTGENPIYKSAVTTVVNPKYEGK
Sequence of Integrin beta-1 (Homo sapiens) + Integrin alpha-4 (Homo sapiens) (P13612 whole entry, looked up): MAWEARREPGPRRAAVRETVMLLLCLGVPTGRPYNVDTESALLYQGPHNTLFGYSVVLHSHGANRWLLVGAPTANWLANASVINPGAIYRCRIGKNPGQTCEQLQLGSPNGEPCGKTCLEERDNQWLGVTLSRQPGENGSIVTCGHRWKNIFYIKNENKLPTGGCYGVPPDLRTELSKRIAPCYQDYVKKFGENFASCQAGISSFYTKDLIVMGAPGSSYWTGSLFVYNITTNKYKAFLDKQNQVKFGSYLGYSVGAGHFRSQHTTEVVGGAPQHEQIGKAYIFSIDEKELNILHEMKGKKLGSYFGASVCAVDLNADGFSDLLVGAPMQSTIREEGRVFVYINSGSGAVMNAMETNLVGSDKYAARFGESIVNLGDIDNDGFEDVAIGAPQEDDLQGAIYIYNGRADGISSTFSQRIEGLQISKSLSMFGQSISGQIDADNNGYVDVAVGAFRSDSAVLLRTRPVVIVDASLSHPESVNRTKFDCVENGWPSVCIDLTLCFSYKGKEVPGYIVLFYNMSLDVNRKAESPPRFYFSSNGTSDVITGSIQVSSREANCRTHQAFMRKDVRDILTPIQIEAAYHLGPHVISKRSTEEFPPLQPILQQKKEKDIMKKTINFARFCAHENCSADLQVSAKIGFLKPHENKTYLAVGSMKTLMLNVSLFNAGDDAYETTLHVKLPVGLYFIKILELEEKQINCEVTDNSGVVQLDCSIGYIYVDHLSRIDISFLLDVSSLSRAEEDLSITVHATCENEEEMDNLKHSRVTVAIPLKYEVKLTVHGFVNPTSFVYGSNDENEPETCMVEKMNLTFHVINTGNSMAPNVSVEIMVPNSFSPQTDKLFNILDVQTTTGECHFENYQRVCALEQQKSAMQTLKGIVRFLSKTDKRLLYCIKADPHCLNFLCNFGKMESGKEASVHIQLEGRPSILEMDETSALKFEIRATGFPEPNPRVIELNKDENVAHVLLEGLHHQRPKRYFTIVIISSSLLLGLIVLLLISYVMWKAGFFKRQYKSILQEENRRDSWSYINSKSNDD

| SMILES | double positive events [1] | vesicle binding response [1] | inhibition [2] | superoxide response (% of plate) [3] | aptamer binding inhibition [4] | response [5] | inhibition [6] | response [7] | binding (% of control) [8] | efflux inhibition (fraction of control) [9] | inhibition [10] | differentiation response [11] |
| --- | --- | --- | --- | --- | --- | --- | --- | --- | --- | --- | --- | --- |
| Fc1cc(F)cc(NC(=S)NCCCN2CCOCC2)c1 | 59.3% | 214% (inactive) | 5.69% (inactive) | 80.8% (inactive) | -5% (inactive) | -24.3% (inactive) | -3.24% (inactive) | 4.35% (inactive) | 107% (inactive) | -0.13 (inactive) | 2% (inactive) | 0.92% (inactive) |
| CC(C)OC(=O)CC1C(=O)NCCN1C(=S)NC(=O)c1ccccc1Cl (configuration not stated) | 57.9% | 115% (inactive) | -5.11% (inactive) | 94.8% (inactive) | 1% (inactive) | 11.7% (inactive) | 7.65% (inactive) | -6.29% (inactive) | 111% (inactive) | 0 (inactive) | -197% (inactive) | -10.4% (inactive) |
| O=c1oc2c(CN3CCN(CCO)CC3)c(O)ccc2cc1-c1ccccn1 | 62.7% | 150% (inactive) | -14.9% (inactive) | 88.3% (inactive) | -1% (inactive) | 59.8% (active) | -9.17% (inactive) | 5.97% (inactive) | 109% (inactive) | -0.06 (inactive) | 15% (inactive) | 10.6% (inactive) |
| CCn1c(O)c(/C=C2\C=Nc3ccccc32)sc1=O | 63.1% | 97.1% (inactive) | -0.31% (inactive) | 108% (inactive) | 1% (inactive) | -3.25% (inactive) | -17.2% (inactive) | 0.06% (inactive) | 97.5% (inactive) | -0.44 (inactive) | 4% (inactive) | -5.68% (inactive) |
| CC(C)c1ccc2[nH]c3c(c2c1)CCCC3=O | 59.4% | 113% (inactive) | 4.27% (inactive) | 97.7% (inactive) | 2% (inactive) | 11.3% (inactive) | 0.1% (inactive) | 1.31% (inactive) | 102% (inactive) | 0.04 (inactive) | 27% (inactive) | -1.65% (inactive) |
| COc1ccc(O)c(N)c1 | 70.2% | 381% (inactive) | -22.3% (inactive) | 104% (inactive) | 5% (inactive) | 76.4% (active) | 20.1% (inactive) | 3.74% (inactive) | 99.1% (inactive) | -0.1 (inactive) | 7% (inactive) | -0.8% (inactive) |
| C[C@H]1O[C@H]1P(=O)(O)O | 66.2% | 197% (inactive) | 15.1% (inactive) | 95.9% (inactive) | 5% (inactive) | -11.7% (inactive) | 6.72% (inactive) | 17.1% (active) | 103% (inactive) | -0.09 (inactive) | 9% (inactive) | 12.8% (inactive) |
| CC(=O)N(CCC1(C(C)C)CCOC(C)(C)C1)Cc1ccco1 (configuration not stated) | 64.3% | 276% (inactive) | -16.8% (inactive) | 94.3% (inactive) | -4% (inactive) | 3.66% (inactive) | 0.1% (inactive) | -0.44% (inactive) | 105% (inactive) | -0.09 (inactive) | 11% (inactive) | 12.3% (inactive) |
| CN(C)c1cc(NC(=O)CN2CCOCC2)c2ccccc2n1 | 64.4% | 183% (inactive) | -9.06% (inactive) | 96.2% (inactive) | -2% (inactive) | 2.53% (inactive) | -0.56% (inactive) | -1.23% (inactive) | 109% (inactive) | -0.17 (inactive) | 15% (inactive) | -3.28% (inactive) |
| O=C1CCCCCN1Cc1ccccc1 | 62.4% | 208% (inactive) | 3.67% (inactive) | 97.2% (inactive) | 7% (inactive) | -1.56% (inactive) | -4.78% (inactive) | 5.84% (inactive) | 101% (inactive) | -0.24 (inactive) | 5% (inactive) | 8.8% (inactive) |
| COc1cc2c(cc1OC)C1(CCCCC1)CN(C)C2 | 57.3% | 258% (inactive) | 16% (inactive) | 103% (inactive) | 5% (inactive) | 5.44% (inactive) | 4.18% (inactive) | 1.68% (inactive) | 89% (inactive) | 0.12 (inactive) | -22% (inactive) | 4% (inactive) |
| O=C(Oc1cccccc1=O)c1ccccc1 | 63.4% | 281% (inactive) | 21% (inactive) | 105% (inactive) | 6% (inactive) | -20.4% (inactive) | 1.79% (inactive) | -32.2% (inactive) | 102% (inactive) | 0 (inactive) | 2% (inactive) | 5.85% (inactive) |
| CC(=O)Nc1cc(O)cc(O)c1 | 60.5% | 189% (inactive) | 11.9% (inactive) | 99.3% (inactive) | -2% (inactive) | -0.41% (inactive) | 0.4% (inactive) | -0.22% (inactive) | 106% (inactive) | -0.06 (inactive) | 6% (inactive) | 69.6% (active) |
| COc1cc(OC)c(C(=O)CCCN2CCCC2)c(OC)c1 | 65.4% | 214% (inactive) | -3.24% (inactive) | 97.6% (inactive) | 4% (inactive) | -11.1% (inactive) | 1.36% (inactive) | 1.8% (inactive) | 109% (inactive) | 0.19 (inactive) | 10% (inactive) | -8.19% (inactive) |
| CC(=O)OCC(OC(C)=O)C(OC(C)=O)C(OC(C)=O)C(=O)Nc1cccc(C)c1 (configuration not stated) | 59.9% | 153% (inactive) | -4.52% (inactive) | 110% (inactive) | 3% (inactive) | 4.29% (inactive) | -4.4% (inactive) | 1.1% (inactive) | 97% (inactive) | -0.1 (inactive) | 2% (inactive) | -10.4% (inactive) |
| COc1ccc(/C=N\NC(=O)CCc2c(C)n[nH]c2C)c(OC)c1OC | 60.3% | 151% (inactive) | -3.16% (inactive) | 111% (inactive) | 2% (inactive) | 3.8% (inactive) | 7.15% (inactive) | -0.97% (inactive) | 102% (inactive) | -0.21 (inactive) | 4% (inactive) | 4% (inactive) |
| CN(C)CCCNc1ncnc2c1cnn2-c1ccccc1 | 70.3% | 336% (inactive) | 16% (inactive) | 94.4% (inactive) | -2% (inactive) | 8.67% (inactive) | -0.95% (inactive) | 1.69% (inactive) | 97% (inactive) | 0.12 (inactive) | 12% (inactive) | 23.2% (inactive) |
| NS(=O)(=O)c1cc2c(cc1C(F)(F)F)NCNS2(=O)=O | 80.6% | 205% (inactive) | 10.8% (inactive) | 92.9% (inactive) | 5% (inactive) | -9.47% (inactive) | 1.9% (inactive) | 1.35% (inactive) | 101% (inactive) | -0.04 (inactive) | 11% (inactive) | -3.02% (inactive) |
| CCN(CC)C(=S)SSC(=S)N(CC)CC | 59.7% | 164% (inactive) | 27.8% (inactive) | 109% (inactive) | 4% (inactive) | 14.2% (inactive) | 3.89% (inactive) | -29.5% (inactive) | 100% (inactive) | -0.13 (inactive) | 4% (inactive) | -0.06% (inactive) |
| Cc1cc(C(=O)NC(CC(C)C)C(=O)O)cc(C)c1[N+](=O)[O-] (configuration not stated) | 61.7% | 204% (inactive) | -2.43% (inactive) | 96.9% (inactive) | 4% (inactive) | 1% (inactive) | 1.45% (inactive) | -4.26% (inactive) | 99% (inactive) | -0.12 (inactive) | 17% (inactive) | -10.4% (inactive) |
| CC(COc1ccccc1)N(CCCl)Cc1ccccc1 (configuration not stated) | 70.8% | 566% (inactive) | 6.46% (inactive) | 97.4% (inactive) | 2% (inactive) | -7.17% (inactive) | 1.11% (inactive) | 2.49% (inactive) | 100% (inactive) | -0.35 (inactive) | 10% (inactive) | 0% (inactive) |
| COc1ccc(/C=C\C(=O)c2c(O)ccc3c(C)cc(=O)oc23)cc1OC | 60.8% | 182% (inactive) | 14.2% (inactive) | 94.3% (inactive) | 1% (inactive) | 16.8% (inactive) | 60.6% (active) | -0.16% (inactive) | 106% (inactive) | 0.29 (inactive) | -4% (inactive) | -1.05% (inactive) |
| COc1ccc2c(c1OC)C(=O)NC(C)=C(C(=O)OC(C)(C)C)C2O (configuration not stated) | 62.8% | 192% (inactive) | 5.03% (inactive) | 97.2% (inactive) | 4% (inactive) | 7.52% (inactive) | -5.16% (inactive) | 1.16% (inactive) | 103% (inactive) | 0.01 (inactive) | 7% (inactive) | 56.8% (active) |
| CCOC(=O)COc1ccc2c(=O)c(-c3ccccc3)coc2c1 | 61.7% | 236% (inactive) | 21% (inactive) | 92.8% (inactive) | 0% (inactive) | -10.5% (inactive) | 1.34% (inactive) | 0.65% (inactive) | 100% (inactive) | -0.09 (inactive) | -4% (inactive) | -7.94% (inactive) |
| COc1cc(C(=O)OCCCN(C)C)cc(OC)c1OC | 60.1% | 180% (inactive) | 21.9% (inactive) | 93.6% (inactive) | -2% (inactive) | -28.8% (inactive) | 4.79% (inactive) | 1.07% (inactive) | 108% (inactive) | -0.09 (inactive) | -1% (inactive) | -4.99% (inactive) |
| COc1ccc(N2C(=O)[C@@H]3Cc4ccccc4CN3C2=O)cc1 | 63.2% | 211% (inactive) | 14.6% (inactive) | 89.7% (inactive) | 5% (inactive) | 12.1% (inactive) | -2.78% (inactive) | -2.4% (inactive) | 107% (inactive) | 0.01 (inactive) | 7% (inactive) | 18.4% (inactive) |
